ERG Ets-DNA blk: ERG Ets/DNA interaction inhibition. P11308. 370,000 compounds, 0.028% hits. fluorescence polarization, His-ERG Ets domain / labelled DNA. Potency, µM (titrated, usually from 76.9 µM), actives largely listed as inhibitors; active = well fitted inhibition curve with a large enough effect in the polarisation, with a control signal flat; inconclusive = small, poorly fitted or top-dose-only effect, or effect the other way, or a change in a side signal; inactive = no such curve, though single readings can be large or run the other way; the % refers to the polarisation;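 also: polarization taken with two DNA probes labelled with fluorescein and Texas red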
Target sequence (P11308 whole entry, looked up, the tested form may be a part): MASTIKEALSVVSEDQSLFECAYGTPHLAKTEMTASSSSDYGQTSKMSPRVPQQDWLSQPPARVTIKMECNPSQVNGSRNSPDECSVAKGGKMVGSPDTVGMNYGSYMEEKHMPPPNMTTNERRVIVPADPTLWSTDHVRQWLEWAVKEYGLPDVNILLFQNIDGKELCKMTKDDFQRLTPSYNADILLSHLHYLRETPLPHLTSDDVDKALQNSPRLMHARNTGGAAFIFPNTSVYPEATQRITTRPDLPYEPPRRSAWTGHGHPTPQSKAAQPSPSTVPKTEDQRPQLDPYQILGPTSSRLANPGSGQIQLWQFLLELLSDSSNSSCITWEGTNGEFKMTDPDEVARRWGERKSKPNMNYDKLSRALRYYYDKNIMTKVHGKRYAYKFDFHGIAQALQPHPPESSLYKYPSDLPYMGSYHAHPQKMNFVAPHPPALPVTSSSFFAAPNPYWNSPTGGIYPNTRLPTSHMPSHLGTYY
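His-tagged ERG Ets domain (1 uM in the protein solution; 300mM KCl, 50mM Tris-HCl, 1mM EDTA, 1mM DTT, pH 7.5) received compound, then a probe mix of 5 nM fluorescein-DNA and 100nM Texas-615-DNA. Fluorescence polarization was read for both dyes.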
aSyn rescue: inhibitors of alpha-synuclein toxicity in yeast; Yeast expressing alpha-synuclein, growth rescue, BacTiter-Glo, 24 h; Potency, µM (series often up to 46.1 µM), actives largely listed as activators; 370,000 compounds, 0.14% hits; also: nearly all actives have a fitted effect of over 65% in size
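Readout is rescue of growth in alpha-synuclein-expressing yeast, so inhibitors of toxicity appear as activators. Growth after 24 hr at 30 deg C in galactose medium is quantified by luminescence.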
Abeta yeast res: compounds reversing amyloid beta toxicity in yeast; yeast expressing A-beta42, growth rescue, OD600, 48 h; response scale: 0% DMSO, 100% iron-clioquinol control; Potency, µM (doses to about 46.1 µM), hits mostly activators; 410,000 compounds, 0.063% hits; AID 1347071; also: nearly all actives have a fitted effect of over 55% in size
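Growth rescue measured by 600 nm absorbance after 48 h yeast culture at 30 C with compound. Values normalized between DMSO and an equimolar ferric chloride plus clioquinol control.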
TDP43 rescue: inhibitors of TDP-43 toxicity in yeast; TDP-43 expressing yeast growth rescue, BacTiter-Glo, 24 h; Potency, µM (doses to about 46.1 µM), hits mostly activators; 410,000 compounds, 1.8% hits; AID 652104; also: nearly all actives have a fitted effect of over 50% in size
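Yeast cells expressing TDP-43 under galactose induction are exposed to compounds for 24 hr at 30 deg C. BacTiter-Glo luminescence measures growth, so protective compounds score as activators.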
FUS yeast rescue: rescues growth of FUS-expressing yeast | S. cerevisiae FUS-expressing, growth rescue, OD600, 24 h | Potency, µM (doses to about 76.6 µM), hits mostly activators | 390,000 compounds, 0.24% hits; also: nearly all actives have a fitted effect of over 55% in size
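Yeast FUS proteinopathy model; galactose-induced FUS (2%), starting OD 0.005. Cpds in dilution series, 24hr, 30C, 99% humidity. Abs 600 nm growth. Pos ctrl CP55940 (top 92uM final); neg ctrl DMSO.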
Mito fusion yeast: blocks mitochondrial division or promotes mitochondrial fusion; S. cerevisiae fusion-defective mutant growth rescue, CellTiterGlo 48 h; Potency, µM (top dose mostly 46.1 µM), hits mostly activators; 320,000 compounds, 0.23% hits; AID 485298; also: nearly all actives have a fitted effect of over 45% in size
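Temperature-sensitive fusion-defective S. cerevisiae (e.g. fzo1-1, mgm1-5) were grown with compound in YPEG medium (3% ethanol, 3% glycerol) for 48 hours at 37C. Growth rescue was measured as viability by CellTiterGlo luminescence after 10 minutes at ambient.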
A number is an active result; – = inactive; ? = inconclusive; · = not tested or not shown; [ ] = dose if it differs, or a comment. Compounds with a hit are over-represented: about 2.2% of the library has one in this group of screens. Unless noted, calls follow the shape of the dose curve; as a rule, active = well fitted curve in the direction sought with a large enough effect; inconclusive = small, poorly fitted or top-dose-only effect, or another doubt; inactive = no such curve, though single readings can be large; an effect the other way counts as inactive or inconclusive.

SMILES | ERG Ets-DNA blk | aSyn rescue | Abeta yeast res | TDP43 rescue | FUS yeast rescue | Mito fusion yeast
Cc1ccc(C)c(NC(=O)CNS(=O)(=O)c2ccc3[nH]c(=O)oc3c2)c1 | · | · | · | · | – | ·
CCNc1ccc(Br)cc(C(=O)/C=C/c2ccc(Cl)cc2)c1=O | – | – | – | – | – | 12.6µM
COc1nc(NCc2cccnc2)nc(NC2CCCCC2)n1 | – | – | – | – | – | 13µM
Fc1ccc(Cn2cc(C(=S)N3CCOCC3)c3ccccc32)cc1 | – | – | – | ? | – | –
CCCCCOc1ccc(C(=O)N(Cc2ccccc2)C2CCS(=O)(=O)C2)cc1 (configuration not stated) | – | · | – | 20µM | ? | –
O=C(O)c1ccc2oc(=O)n(Cc3ccccc3)c2c1 | – | · | – | – | – | ·
CCOc1ccc(Nc2ncnc3c2nc2n3CCCC2)cc1 | – | · | – | ? | – | ·
Cc1cn2c(=O)cc(COc3ccccc3NC(=O)c3ccco3)nc2s1 | – | · | – | – | – | ·
O=C(COc1ccc(F)cc1)Nc1nnc(S(=O)(=O)N2CCc3ccccc32)s1 | – | · | – | – | – | ·
COc1ccc2c(c1)Sc1ccc(Cl)cc1N2 | · | · | · | · | – | ·
CCOC(=O)c1c(NC(=O)COC(=O)c2cccc([N+](=O)[O-])c2)sc(C(=O)N(C)C)c1C | · | – | 12.6µM | – | – | ·
CC(=O)Nc1ccc(Nc2nc3ccccc3nc2NS(=O)(=O)c2ccccc2)cc1 | – | – | – | 20µM | ? | –
CC(c1ccc2ccccc2c1)c1ccccc1C(=O)O (configuration not stated) | · | – | – | 5.6µM | – | ·
COc1ccc(NC(=O)C(Cc2ccccc2)NS(=O)(=O)c2ccc(Br)s2)cc1OC (configuration not stated) | – | · | – | – | – | ·
Cc1cccc(N2C(=O)N(CC(=O)C(C)(C)C)c3ccccc3S2(=O)=O)c1C | – | · | ? | – | ? | ·
CC1CCN(S(=O)(=O)c2ccc3c(c2)oc(=O)n3CC(=O)NC(C)c2ccccc2)CC1 (configuration not stated) | – | · | – | – | – | ·
Cc1c(Cl)cccc1NC(=O)C1CCN(c2nc3ccccc3[nH]2)CC1 | – | · | – | – | – | ·
O=C(COc1ccccc1F)Nc1ccc(Cl)c(-c2nc3ccccc3[nH]2)c1 | – | · | – | 35µM | ? | ·
O=S(=O)(Nc1ccc2c3c(cccc13)CC2)c1ccc(F)cc1 | – | ? | – | ? | – | –
Cc1ccc(-n2ncc(C(=O)NCc3ccc4c(c3)OCO4)c2C2CCN(C(=O)OC(C)(C)C)CC2)cc1C | – | · | – | – | 25µM | ·
COCCSc1ncccc1-c1nc2ccccc2[nH]1 | · | · | · | · | – | ·
O=C(CSCC(=O)N1CCCc2ccccc21)Nc1nc(-c2ccccc2)cs1 | – | – | – | 11µM | ? | 18µM
CCc1nc2nc(C)cc(Nc3cccc(C)c3C)n2n1 | – | · | – | – | – | ·
CCc1ccccc1Nc1nc2ccccc2n2cnnc12 | – | · | – | 12.6µM | – | ·
CCN1CCSc2ccc(C(=O)NCc3ccccc3C)cc21 | – | – | – | 35.5µM | – | –
SMILES | ERG Ets-DNA blk | aSyn rescue | Abeta yeast res | TDP43 rescue | FUS yeast rescue | Mito fusion yeast
O=S(=O)(c1cccc(-c2csc(N/N=C/c3ccco3)n2)c1)N1CCOCC1 | – | – | – | 16µM | ? | –
Cc1ccc(C)c(OCCC(=O)N2CCN(S(=O)(=O)c3cc(F)ccc3F)CC2)c1 | – | – | – | 17.8µM | – | –
COc1ccc(OC)c(NC(=O)N2CCN(S(=O)(=O)c3ccc4c(ccn4C)c3)CC2)c1 | – | ? | – | – | ? | ·
O=C(c1ccccc1)C1CCN(C(=O)c2c(F)cccc2F)CC1 | – | – | – | 11µM | – | –
COc1ccc(Cl)c2sc(N3CCN(C(=O)c4ccco4)CC3)nc12 | – | – | – | 18µM | – | –
COc1cc(/C=C/C(=O)N2CCCN(C(=O)/C=C/c3cc(OC)c(OC)c(OC)c3)CC2)cc(OC)c1OC | – | – | – | – | – | –
O=C(Nc1ccc(Cl)cc1Cl)c1cnn2c1NC(=C1CC1)C=C2C(F)F | · | – | · | · | · | ·
Cc1nnc2sc(-c3csc4c3CCCC4)nn12 | – | – | – | 13µM | ? | –
COc1ccc(C(C)(NC(C)=O)c2nc(-c3cccc(C(F)(F)F)c3)cs2)cc1 (configuration not stated) | · | – | – | 35µM | ? | ·
COc1ccc(-c2cc(C(F)(F)F)nc(-n3cc(Cl)cn3)n2)cc1 | – | – | – | 11.2µM | ? | –
COc1ccc(C)cc1NC(=O)Cn1c(=O)c(C(F)(F)F)nc2ccccc21 | – | · | – | – | – | ·
O=C(OCCOc1cccc(Cl)c1)c1ccc2ncsc2c1 | – | – | – | 14.1µM | – | –
CC1CCN(C(=O)CSCC(=O)Nc2nc(-c3cccs3)cs2)CC1 | – | – | – | 35µM | ? | –
CN1CCN(c2nc(-c3cccnc3)nc3ccccc23)CC1 | – | – | – | – | – | –
COc1cccc2c1C1COC3C4CC(C(=O)O)C(C(C2)N13)N4C (configuration not stated) | – | – | – | – | · | ·
Cc1ccc(N(Cc2cccs2)C(=O)C(C)Oc2ccc(Cl)c(C)c2)cc1 (configuration not stated) | – | · | – | – | – | ·
COc1ccc(C)cc1NC(=O)C(Sc1nnc2ccccn12)c1ccccc1 (configuration not stated) | – | – | – | – | · | –
Cc1cc(-c2ccc(C)c(S(=O)(=O)NCc3ccc(Cl)cc3)c2)on1 | – | · | – | 32µM | – | ·
Cc1cccc(C)c1OCC(=O)Nc1cccc(NC(=O)c2ccco2)c1 | – | – | – | 25.1µM | – | ?
Cc1ccc(NC(=O)c2cccc3c(=O)c4c([nH]c23)CCCC4)c(C)c1 | – | · | – | –[9.22 µM] | – | ·
COCCCNC(=O)c1cccc2c(-c3ccc(OC)cc3C)coc12 | · | – | – | ? | – | ·
CCn1c(SCC(=O)Nc2nc(-c3ccc(C)cc3)cs2)nnc1-c1ccccc1O | – | – | – | 20µM | – | ?
Cc1cc(C)nc(N(C#N)CCOc2ccc(Cl)cc2)n1 | – | – | – | 17.8µM | – | –
Cn1c(=O)c(-c2cccc(Cl)c2)c(O)c2ccccc21 | – | – | – | 11µM | – | ·
Cc1sc2ncnc(Sc3ccccc3C(=O)Nc3ccc(C#N)cc3)c2c1C | – | – | – | ? | ? | 13µM

Compound activity (PubChem BioAssay)
